Measurements: PubChem BioAssay (NCI)
The panel holds about 79,000 compounds, 15% with a hit somewhere; the sample as a whole holds those more often. Calls of active or inactive are those of the source. No stated cut-off is given here; in the data, active means growth inhibition above about 70%; inactive means the rest.

Tests used:
[1] = NCI Yeast Anticancer Drug Screen. Data for the rad52 strain (AID 147);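 further: 0% = growth of vehicle-treated control cultures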; settings: S. cerevisiae rad52 mutant growth inhibition, stronger effect = higher value
How it was run: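 Inhibition of yeast growth, referenced to vehicle controls, was the measured output for a strain with defective DNA damage repair.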

[2] = NCI Yeast Anticancer Drug Screen. Data for the wt1 strain (AID 149);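 further: 0% = growth of vehicle-treated wt1 cultures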; settings: S. cerevisiae wt1 strain (SPY 50644) growth inhibition, stronger effect = higher value
How it was run: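 Yeast wt1 strain exposed to compounds; growth inhibition measured relative to vehicle-treated controls.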

[3] = NCI Yeast Anticancer Drug Screen. Data for the rad50EPP+ strain (AID 151);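 further: 0% = growth of vehicle-treated control cultures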; settings: S. cerevisiae rad50 mutant strain, stronger effect = higher value
How it was run: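 Genetically defined yeast (rad50EPP+, DNA damage repair alteration) is grown with compound, and inhibition of growth is expressed relative to vehicle-treated controls.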

[4] = NCI Yeast Anticancer Drug Screen. Data for the mgt1 strain (AID 153); settings: S. cerevisiae mgt1 mutant growth inhibition, stronger effect = higher value
How it was run: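 In the mgt1 strain, test compounds were added and growth inhibition was determined relative to vehicle-treated controls.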

[5] = NCI Yeast Anticancer Drug Screen. Data for the rad50 strain (AID 155);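 further: 0% = growth of vehicle-only cultures of the same strain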; settings: S. cerevisiae rad50 strain growth inhibition, stronger effect = higher value
How it was run: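 Yeast carrying a defined DNA repair defect were exposed to test compounds, and growth was compared with vehicle-treated controls to give percent inhibition.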

[6] = NCI Yeast Anticancer Drug Screen. Data for the mec2-1 strain (AID 157); settings: S. cerevisiae mec2-1 strain, stronger effect = higher value
How it was run: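 Each compound was tested on mec2-1 yeast, a strain altered in DNA damage repair or cell cycle control. Growth inhibition is reported relative to vehicle.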

[7] = NCI Yeast Anticancer Drug Screen. Data for the rad14 strain (AID 159);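 further: 0% = growth of vehicle-treated control cultures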; settings: S. cerevisiae rad14 strain growth inhibition, stronger effect = higher value
How it was run: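 Yeast cells carrying a defined DNA-repair defect were exposed to compounds, and growth inhibition was calculated relative to vehicle-treated control cultures.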

[8] = NCI Yeast Anticancer Drug Screen. Data for the sgs1 mgt1 strain (AID 161);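 further: 0% = growth of cultures given vehicle only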; settings: S. cerevisiae sgs1 mgt1 strain, stronger effect = higher value
How it was run: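 Mutant yeast exposed to compound; growth scored against vehicle-only wells.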

[9] = NCI Yeast Anticancer Drug Screen. Data for the CLN2oe strain (AID 163);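 further: 0% = growth of vehicle-only control cultures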; settings: S. cerevisiae CLN2oe strain, stronger effect = higher value
How it was run: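 First, the altered yeast strain was treated with each compound; second, its growth was measured; finally, inhibition was derived by comparison with vehicle controls.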

[10] = NCI Yeast Anticancer Drug Screen. Data for the cln2 rad14 strain (AID 165);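 further: 0% = growth equal to vehicle treated cultures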; settings: S. cerevisiae cln2 rad14 strain, stronger effect = higher value
How it was run: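 Test compounds were added to cln2 rad14 yeast cultures; inhibition of growth was then determined by comparison with vehicle treatment.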

[11] = NCI Yeast Anticancer Drug Screen. Data for the bub3 strain (AID 167); settings: S. cerevisiae bub3 mutant strain, stronger effect = higher value
How it was run: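 Compounds were applied to a genetically altered yeast strain carrying a cell-cycle control defect. Growth inhibition was scored against vehicle-treated controls.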

[12] = NCI Yeast Anticancer Drug Screen. Data for the wt2 strain (AID 169);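 further: 0% = growth of vehicle-treated yeast cultures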; settings: S. cerevisiae wt2 strain growth inhibition, stronger effect = higher value
How it was run: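 The panel's yeast strains carry defined changes in DNA repair or cell cycle genes. Each strain is grown with compound, and growth loss is scored relative to vehicle.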

[13] = NCI Yeast Anticancer Drug Screen. Data for the mlh1 strain (AID 171);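 further: 0% = growth of vehicle-treated control cultures of the same strain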; settings: S. cerevisiae mlh1 strain growth inhibition, stronger effect = higher value
How it was run: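 Inhibition values reflect reduced yeast growth in the presence of compound, referenced to vehicle controls, using a strain chosen for its alteration in DNA repair or cell cycle control.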

[14] = NCI Yeast Anticancer Drug Screen. Data for the sgs1 strain (AID 173);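 further: 0% = growth of vehicle-only control cultures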; settings: S. cerevisiae sgs1 mutant, stronger effect = higher value
How it was run: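 Vehicle-treated cultures served as reference for growth inhibition of a yeast strain altered in DNA damage repair or cell cycle control after compound exposure.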

[15] = NCI Yeast Anticancer Drug Screen. Data for the mlh1 rad18 strain (AID 175); settings: S. cerevisiae mlh1 rad18 strain growth inhibition, stronger effect = higher value
How it was run: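 Inhibition values reflect reduced growth of mutant yeast versus vehicle-treated controls following compound exposure; the mutations affect DNA damage repair.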

[16] = NCI Yeast Anticancer Drug Screen. Data for the rad18 strain (AID 177); settings: S. cerevisiae rad18 mutant growth inhibition, stronger effect = higher value
How it was run: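 Steps: expose repair-mutant yeast to compound; measure growth; express as inhibition relative to vehicle control.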

[17] = at 5.0 µM (retest, dose inferred, filed as 0.5)
[18] = at 50.0 µM (retest, dose inferred, filed as 5.0)

Measured: growth inhibition

CC(=O)Nc1ccc(/C=C/[N+](=O)[O-])cc1
active: [1]; at 100.0 µM 97% | [2]; at 100.0 µM 75% | [3]; at 33.0 µM 72% | [3]; at 100.0 µM 82% | [4]; at 100.0 µM 99% | [5]; at 33.0 µM 91% | [5]; [18] 94% | [5]; at 50.0 µM 85% | [5]; at 100.0 µM 98% | [6]; at 100.0 µM 95% | [7]; at 100.0 µM 99% | [8]; [18] 72% | [9]; at 100.0 µM 71% | [11]; at 100.0 µM 72% | [12]; at 100.0 µM 91% | [13]; at 100.0 µM 96% | [14]; at 100.0 µM 99% | [15]; [18] 91% | [15]; at 50.0 µM 94% | [16]; at 100.0 µM 92%
inactive: [1]; at 1.2 µM 19% | [1]; at 3.7 µM 23% | [1]; at 11.0 µM 43% | [1]; at 33.0 µM 69% | [2]; at 1.2 µM -1% | [2]; at 3.7 µM -3% | [2]; at 11.0 µM -4% | [2]; at 33.0 µM 6% | [3]; at 1.2 µM 22% | [3]; at 3.7 µM 42% | [3]; at 11.0 µM 51% | [4]; at 1.2 µM -2% | [4]; at 3.7 µM -4% | [4]; at 11.0 µM -1% | [4]; at 33.0 µM 20% | [5]; at 1.2 µM 31% | [5]; at 3.7 µM 35% | [5]; [17] -66% | [5]; at 11.0 µM 67% | [6]; at 1.2 µM -1% | [6]; at 3.7 µM -2% | [6]; [17] -42% | [6]; at 11.0 µM 14% | [6]; at 33.0 µM 3% | [6]; [18] 33% | [6]; at 50.0 µM 53.4% | [7]; at 1.2 µM 2% | [7]; at 3.7 µM 11% | [7]; at 11.0 µM 18% | [7]; at 33.0 µM 40% | [8]; [17] -43% | [8]; at 50.0 µM 47.6% | [9]; at 1.2 µM -3% | [9]; at 3.7 µM -1% | [9]; at 11.0 µM 3% | [9]; at 33.0 µM 10% | [10]; [17] -55% | [10]; [18] -19% | [10]; at 50.0 µM 46.2% | [11]; at 1.2 µM -4% | [11]; at 3.7 µM -5% | [11]; [17] -61% | [11]; at 11.0 µM 1% | [11]; at 33.0 µM 6% | [11]; [18] 43% | [11]; at 50.0 µM 68.8% | [12]; at 1.2 µM -4% | [12]; at 3.7 µM -3% | [12]; at 11.0 µM -4% | [12]; at 33.0 µM 11% | [13]; at 1.2 µM -1% | [13]; at 3.7 µM -6% | [13]; at 11.0 µM 1% | [13]; at 33.0 µM 22% | [14]; at 1.2 µM -3% | [14]; at 3.7 µM 11% | [14]; at 11.0 µM 15% | [14]; at 33.0 µM 52% | [15]; [17] -96% | [16]; at 1.2 µM 3% | [16]; at 3.7 µM 6% | [16]; at 11.0 µM 12% | [16]; at 33.0 µM 25%
